Compounds with a hit are over-represented: about 3.5% of the library has one in this group of screens.
FBW7 activator: human FBW7 E3 ligase activation, primary screen. Q969H0. AlphaScreen FBW7–phospho-cyclin E peptide binding, activator screen. normalized activity (activation), % at 26.1 µM. 650,000 compounds, 0.13% hits. AID 1259310; in the data active = normalized activity above about 1.9%;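 note: purified mutant Fbw7 with reduced substrate affinity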
MITF inh: blocks human microphthalmia-associated transcription factor | O75030 | AlphaScreen MITF homodimerization, bead proximity signal | inhibition, % at 2.6 µM | 650,000 compounds, 0.91% hits | AID 1259374; in the data active = inhibition above about 50%;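 note: 0% = vehicle wells with protein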
Target sequence (O75030 whole entry, looked up): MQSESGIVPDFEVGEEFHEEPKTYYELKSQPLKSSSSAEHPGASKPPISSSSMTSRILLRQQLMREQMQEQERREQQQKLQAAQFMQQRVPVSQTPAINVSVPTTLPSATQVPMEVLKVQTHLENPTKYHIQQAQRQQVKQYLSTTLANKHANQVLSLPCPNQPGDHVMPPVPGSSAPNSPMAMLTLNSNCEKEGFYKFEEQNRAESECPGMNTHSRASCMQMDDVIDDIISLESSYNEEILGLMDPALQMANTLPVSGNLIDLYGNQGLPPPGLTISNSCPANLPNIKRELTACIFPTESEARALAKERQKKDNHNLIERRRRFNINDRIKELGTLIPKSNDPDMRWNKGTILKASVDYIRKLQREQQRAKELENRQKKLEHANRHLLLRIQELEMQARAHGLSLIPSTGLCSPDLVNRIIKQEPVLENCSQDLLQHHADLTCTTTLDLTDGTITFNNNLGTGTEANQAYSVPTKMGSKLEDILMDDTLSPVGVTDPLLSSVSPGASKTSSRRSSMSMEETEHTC
TEAD-YAP block: TEAD-YAP interaction inhibition; HEK-TIYL cells, TEAD-Gal4/YAP UAS-luciferase luminescence; 640,000 compounds, 1.4% hits; inhibition, % at 9.12 µM; in the data active = inhibition above about 32%;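 note: 0% = median of test compound wells and 100% = reference inhibitor wells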
GPR151 ag: activators of human GPR151; Q8TDV0; PathHunter beta-arrestin GPR151 cells, luminescence; activation, % at 11.2 µM; 650,000 compounds, 1% hits; AID 1508602; in the data active = activation above about 4.9%;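 note: 0% = median of compound wells and 100% = cells with positive control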
MITF inh conf: confirmation of human MITF inhibitors. shares compounds with MITF inh. AlphaScreen MITF homodimerization, biotin/His-MITF beads. inhibition, % at 2.6 µM. 4,700 compounds, 16% hits. AID 1259372;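 active = inhibition above a cutoff derived from the DMSO control wells, cut at about 28% in these data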;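 note: 0% = MITF dimer wells with DMSO only; inhibitors lower the bead chemiluminescence by keeping MITF from dimerizing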
AlphaScreen intf2: optically interferes with AlphaScreen signal; shares compounds with MITF inh; LysRS AlphaScreen counterscreen, signal interference, triplicate; inhibition, % at 2.6 µM; 4,700 compounds, 7.6% hits; AID 1259376;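 active = inhibition above a cutoff derived from the DMSO control wells, cut at about 30% in these data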
* = called active by the depositor.

`Cc1ccccc1NC(=O)c1ccccc1N(Cc1ccccc1)S(C)(=O)=O` gave FBW7 activator 0, MITF inh 55*, TEAD-YAP block 7, GPR151 ag -1, MITF inh conf -2 and AlphaScreen intf2 6.
For COc1ccc(CN2CCN(CCCc3ccccc3)CC2)cc1OC the results were FBW7 activator 0, MITF inh 59*, TEAD-YAP block 6, GPR151 ag 1, MITF inh conf 12 and AlphaScreen intf2 15.
For Fc1cccc(F)c1CN1CCN(Cc2ccc3c(c2)OCO3)CC1 the results were FBW7 activator 0, MITF inh 59*, TEAD-YAP block 3, GPR151 ag 0, MITF inh conf -9 and AlphaScreen intf2 -6.
Screening CCOC(=O)N1CCN(Cc2cccc(OC)c2OC)CC1 returned FBW7 activator 0, MITF inh -10, TEAD-YAP block 13 and GPR151 ag 0.
For COc1ccccc1NC(=O)c1c(OC)cccc1OC the results were FBW7 activator 0, MITF inh -8, TEAD-YAP block 15 and GPR151 ag -1.
For CC(=O)Nc1cccc(-c2csc(NCc3ccccc3)n2)c1 the results were FBW7 activator 0, MITF inh 85*, TEAD-YAP block -4, GPR151 ag 0, MITF inh conf 9 and AlphaScreen intf2 9.
For CC1CCN(c2cc(N3CCC(C)CC3)c([N+](=O)[O-])c3c2Cc2c([nH]c(=O)[nH]c2=O)O3)CC1 the results were FBW7 activator 0, MITF inh -3, TEAD-YAP block 5 and GPR151 ag 2.
`CCOc1ccccc1N1CCN(CC(O)COCc2ccccc2OC)CC1` (stereo not drawn) gave FBW7 activator 0, MITF inh 74*, TEAD-YAP block 0, GPR151 ag 1, MITF inh conf -6 and AlphaScreen intf2 -1.
`COc1ccccc1NC(=O)CNC(=O)c1ccc(C(C)(C)C)cc1` gave FBW7 activator 0, MITF inh -1, TEAD-YAP block -8 and GPR151 ag -1.
Screening C=CCc1cc(Cl)ccc1OCCNCCN1CCOCC1 returned FBW7 activator 0, MITF inh 76*, TEAD-YAP block 5, GPR151 ag 0, MITF inh conf -9 and AlphaScreen intf2 0.
O=C(Nc1ncccn1)c1sc2ccccc2c1Cl was read as FBW7 activator 0, MITF inh -2, TEAD-YAP block -4 and GPR151 ag -1.
CCCS(=O)(=O)c1ncc(Cl)c(C(=O)Nc2ccc(CC)cc2)n1 was read as FBW7 activator 0, MITF inh 5, TEAD-YAP block 27 and GPR151 ag 1.
`C=CCn1c(-c2ccccc2)cnc1SCC(=O)Nc1ccccc1` gave FBW7 activator -1, MITF inh 15, TEAD-YAP block 23 and GPR151 ag 0.
Screening CCc1cccc(Nc2c(-c3ccc(OC)cc3)c(=O)c2=O)c1 returned FBW7 activator 1, MITF inh 6, TEAD-YAP block -8 and GPR151 ag 1.
`Cc1cc(C(=O)NNC(=S)NC(=O)/C=C/c2ccccc2Cl)n[nH]1` gave FBW7 activator 0, MITF inh 72*, TEAD-YAP block -46, GPR151 ag 0, MITF inh conf 34* and AlphaScreen intf2 70*.
CC(C)c1cccc(OCCCN2CCOCC2)c1 was read as FBW7 activator 0, MITF inh 56*, TEAD-YAP block -1, GPR151 ag 3, MITF inh conf 14 and AlphaScreen intf2 15.
Screening C(=N\N1CCOCC1)/c1cccc(Oc2ccccc2)c1 returned FBW7 activator 0, MITF inh 70*, TEAD-YAP block -34, GPR151 ag 1, MITF inh conf 12 and AlphaScreen intf2 7.
For COc1ccc2c(C)cc(N3CCCN(C)CC3)nc2c1 the results were FBW7 activator 0, MITF inh 62*, TEAD-YAP block 8, GPR151 ag 1, MITF inh conf -2 and AlphaScreen intf2 -3.
O=C(c1cccc(F)c1)N1CCN(Cc2cccc(F)c2)CC1 was read as FBW7 activator 0, MITF inh 57*, TEAD-YAP block -6, GPR151 ag -1, MITF inh conf 6 and AlphaScreen intf2 16.
`O=C(c1ccccc1Cl)N1CCN(c2ccc([N+](=O)[O-])cc2)CC1` gave FBW7 activator 0, MITF inh 97*, TEAD-YAP block 25, GPR151 ag 0, MITF inh conf 7 and AlphaScreen intf2 11.
For CC(=O)C1=C(C)NC(SCc2ccc(Cl)cc2)=C(C#N)C1c1ccccc1Cl (stereo not drawn) the results were FBW7 activator 0, MITF inh -7, TEAD-YAP block 6 and GPR151 ag 3.
For Cc1nc(NS(=O)(=O)c2ccccc2)sc1NC(=O)Nn1cnnc1 the results were FBW7 activator 0, MITF inh 17, TEAD-YAP block 2 and GPR151 ag -1.
Screening COc1cccc(CN2CCN(Cc3ccccc3C)CC2)c1OC returned FBW7 activator 0, MITF inh 77*, TEAD-YAP block -3, GPR151 ag -1, MITF inh conf 5 and AlphaScreen intf2 12.
For COc1cc(NC(=O)c2nn3c(c2Cl)NC(c2cccs2)CC3C(F)(F)F)cc([N+](=O)[O-])c1 (stereo not drawn) the results were FBW7 activator 0, MITF inh 74*, TEAD-YAP block -4, GPR151 ag 0, MITF inh conf -5 and AlphaScreen intf2 -8.
`COc1ccc(N(CC(=O)NC(C)C)S(=O)(=O)c2ccc(C)cc2)cc1Cl` gave FBW7 activator 0, MITF inh 6, TEAD-YAP block 14 and GPR151 ag 1.
`CCOC(=O)C1=C(C)N=c2s/c(=C\c3c(C)[nH]c4ccccc34)c(=O)n2C1c1ccccc1` (stereo not drawn) gave FBW7 activator 0, MITF inh 66*, TEAD-YAP block 3, GPR151 ag 3, MITF inh conf -7 and AlphaScreen intf2 -8.
Screening CCC(=O)Nc1nnc(-c2ccc3c(c2)CCCC3)o1 returned FBW7 activator 0, MITF inh 3, TEAD-YAP block -42 and GPR151 ag -3.
For O=C(O)c1c[nH]c2ccc(S(=O)(=O)N3CCCCC3c3cccnc3)cc2c1=O (stereo not drawn) the results were FBW7 activator 0, MITF inh 34, TEAD-YAP block 7 and GPR151 ag 1.
COc1ccc(CN2CCN(Cc3ccc(F)cc3)CC2)c(OC)c1OC was read as FBW7 activator 0, MITF inh 60*, TEAD-YAP block 1, GPR151 ag 0, MITF inh conf 2 and AlphaScreen intf2 7.
For COc1ccc(OC)c(NC(=O)c2sc3ncn(CC(=O)N4CCCC4)c(=O)c3c2C)c1 the results were FBW7 activator 0, MITF inh 10, TEAD-YAP block 7 and GPR151 ag 0.
Screening O=C(NNc1ncnc(NNC(=O)c2ccncc2)c1[N+](=O)[O-])c1ccncc1 returned FBW7 activator -1, MITF inh 65*, TEAD-YAP block 3, GPR151 ag -8, MITF inh conf 66* and AlphaScreen intf2 100*.
For COc1cccc(CN2CCN(C(=O)c3cccc4ccccc34)CC2)c1OC the results were FBW7 activator 0, MITF inh 54*, TEAD-YAP block -4, GPR151 ag -2, MITF inh conf 10 and AlphaScreen intf2 -12.

Screening results deposited in PubChem by The Scripps Research Institute Molecular Screening Center.
